Data published in the supplement of paper PMC11634586.
Structures can show the parent of a compound that is named as a salt.

system: NCI-H1688; test: inhibition of cell viability relative to untreated control (fraction); higher = stronger growth inhibition, active = 0.5 or more; conditions: 30 µM; 24 h
Description: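 Natural product library (TargetMol, 640 compounds) screened on NCI-H1688 SCLC cells at 30 µM for 24 h; viability by CCK-8 absorbance at 450 nm, normalised to untreated control and expressed as inhibition rate (fraction). Compounds with >50% reduction in viability were selected as hits.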

Row | Compound | inhibition of cell viability
1 | COC(=O)/C=C/c1ccc(O)cc1 [Methyl 4-hydroxycinnamate] | -0.109 (inactive)
2 | O=c1c2ccccc2nc2n1CCc1c-2[nH]c2ccccc12 [Rutaecarpine] | -0.128 (inactive)
3 | C[C@H](CCC(=O)O)[C@H]1CC[C@H]2[C@@H]3[C@H](O)C[C@@H]4C[C@H](O)CC[C@]4(C)[C@H]3CC[C@]12C [Chenodeoxycholic acid] | 0.152 (inactive)
4 | OC[C@H]1O[C@H](O)[C@H](O)[C@@H](O)[C@H]1O [Alpha-D-galactose] | 0.0334 (inactive)
5 | CC[C@H](C)[C@H](N)C1=N[C@H](C(=O)N[C@@H](CC(C)C)C(=O)N[C@H](CCC(=O)O)C(=O)N[C@H](C(=O)N[C@H]2CCCCNC(=O)[C@H](CC(N)=O)NC(=O)[C@@H](CC(=O)O)NC(=O)[C@H](Cc3cnc[nH]3)NC(=O)[C@@H](Cc3ccccc3)NC(=O)[C@H]([C@@H](C)CC)NC(=O)[C@@H](CCCN)NC2=O)[C@@H](C)CC)CS1 [Bacitracin] | -0.0913 (inactive)
6 | C[C@H](CCC(=O)O)[C@H]1CC[C@H]2[C@@H]3CC[C@@H]4C[C@H](O)CC[C@]4(C)[C@H]3C[C@H](O)[C@]12C [Deoxycholic acid] | -0.113 (inactive)
7 | CC[C@H]1OC(=O)[C@H](C)[C@@H](O[C@H]2C[C@@](C)(OC)[C@@H](O)[C@H](C)O2)[C@H](C)[C@@H](O[C@@H]2O[C@H](C)C[C@H](N(C)C)[C@H]2O)[C@](C)(O)C[C@@H](C)[C@@H]2N[C@@H](COCCOC)O[C@H]([C@H]2C)[C@]1(C)O [Dirithromycin] | 0.0389 (inactive)
8 | CC(=O)OC1CC2CCC1(C)C2(C)C (stereo not given) [Bornyl acetate] | -0.214 (inactive)
9 | CC12CCC(CC1=O)C2(C)C (stereo not given) [Camphor] | -0.239 (inactive)
10 | CC[C@H](CC[C@@H](C)[C@H]1CC[C@H]2[C@@H]3CC=C4C[C@@H](O)CC[C@]4(C)[C@H]3CC[C@]12C)C(C)C [Beta-Sitosterol] | 0.185 (inactive)
11 | CN(N=O)C(=O)N[C@@H](C=O)[C@@H](O)[C@H](O)[C@H](O)CO [Streptozocin] | 0.214 (inactive)
12 | N[C@@H](Cc1c[nH]c2ccc(O)cc12)C(=O)O [5-hydroxytryptophan (5-HTP)] | -0.0946 (inactive)
13 | C[C@@H]1C(=O)O[C@H]2C[C@@]34[C@H]5C[C@@H](C(C)(C)C)[C@]36[C@@H](OC(=O)[C@@H]6O)O[C@@]4(C(=O)O5)[C@]21O [Ginkgolide A] | -0.028 (inactive)
14 | O=C1c2c(O)cccc2C([C@@H]2O[C@H](CO)[C@@H](O)[C@H](O)[C@H]2O)c2cc(CO)cc(O)c21 (stereo not given in full) [Aloin] | -0.014 (inactive)
15 | CN[C@@H]1[C@@H](O[C@H]2O[C@H](CO)[C@@H](N)[C@H](O)[C@H]2O)OC2C[C@@H](N)[C@@H](O[C@H]3[C@H](O)[C@@H](O)[C@H](N)C[C@@H]3N)OC2[C@@H]1O (stereo not given in full) [Apramycin sulfate] | -0.0456 (inactive)
16 | NC1C(O)O[C@H](CO)C(O[C@@H]2O[C@H](CO)C(O[C@@H]3O[C@H](CO)[C@@H](O)[C@H](O)[C@H]3N)[C@H](O)C2N)C1O (stereo not given in full) [Chitosan] | 0.266 (inactive)
17 | C=C(C)[C@@H]1CC=C(CO)CC1 [Perillyl alcohol] | 0.195 (inactive)
18 | C[n+]1cc2c3c(ccc2c2ccc4cc5c(cc4c21)OCO5)OCO3 [Sanguinarine chloride] | 0.982 (active)
19 | Cc1cccc(C)c1NC(=O)c1ccccc1C(=O)O [Ftaxilide] | -0.0604 (inactive)
20 | CC(=O)OC/C=C(C)/C=C/C=C(C)/C=C/C1=C(C)CCCC1(C)C [Retinyl acetate] | -0.265 (inactive)

Row | Compound | inhibition of cell viability
21 | CC1(C)CC[C@]2(C(=O)O)[C@H](O)C[C@]3(C)C(=CC[C@@H]4[C@@]5(C)CC[C@H](O)[C@@](C)(C=O)[C@@H]5CC[C@]43C)[C@@H]2C1 [Quillaic Acid] | 0.0942 (inactive)
22 | CC(C)[C@H](NC(=O)[C@H](CC(=O)O)NC(=O)[C@H](CCCCN)NC(=O)[C@@H](N)CCCN=C(N)N)C(=O)N[C@@H](Cc1ccc(O)cc1)C(=O)O [Thymopentin] | 0.0248 (inactive)
23 | N[C@@H](Cc1cc(I)c(O)c(I)c1)C(=O)O [3,5-Diiodotyrosine Dihydrate] | 0.24 (inactive)
24 | CC1(C)C2CC[C@@]3(C)[C@@H](C(=O)C=C4[C@@H]5C[C@](C)(C(=O)O)CC[C@@]5(C)CC[C@@]43C)[C@]2(C)CC[C@H]1O (stereo not given in full) [Glycyrrhetinic acid(Enoxolone)] | -0.198 (inactive)
25 | COC(=O)Nc1nc2cc(C(=O)c3cccs3)ccc2[nH]1 [Nocodazole] | 0.75 (active)
26 | CC1(C)[C@@H](O[C@H]2O[C@H](C(=O)O)[C@@H](O)[C@H](O)[C@H]2O[C@@H]2O[C@H](C(=O)O)[C@@H](O)[C@H](O)[C@H]2O)CC[C@]2(C)[C@H]3C(=O)C=C4[C@@H]5C[C@@](C)(C(=O)O)CC[C@]5(C)CC[C@@]4(C)[C@]3(C)CC[C@@H]12 [Glycyrrhizin (Glycyrrhizic Acid)] | -0.0055 (inactive)
27 | NC(=O)NC1NC(=O)NC1=O (stereo not given) [Allantoin] | 0.00777 (inactive)
28 | CN(C)[C@@H]1C(O)=C(C(N)=O)C(=O)[C@@]2(O)C(O)=C3C(=O)c4c(O)ccc(Cl)c4[C@@](C)(O)[C@H]3C[C@@H]12 [Chlortetracycline hydrochloride] | -0.0618 (inactive)
29 | Oc1cc(O)c2c(c1)O[C@H](c1cc(O)c(O)c(O)c1)[C@H](O)C2 [Epigallocatechin] | -0.059 (inactive)
30 | COc1ccc2cc3[n+](cc2c1OC)CCc1cc2c(cc1-3)OCO2 [Berberine hydrochloride] | -0.108 (inactive)
31 | CCCCCCCCCCCCCCCCCCCCCCCCCCCCCCO | 0.22 (inactive)
32 | Nc1ncnc2c1ncn2C1CC(O)C(CO)O1 (stereo not given) [2'-Deoxyadenosine monohydrate] | -0.0483 (inactive)
33 | O=C(/C=C/c1ccc(O)cc1)c1ccc(O)cc1O [Isoliquiritigenin] | 0.485 (inactive)
34 | O=c1cc(-c2ccccc2)oc2c(O)c(O)ccc12 [7,8-Dihydroxyflavone] | 0.694 (active)
35 | COc1cc2ccc(=O)oc2c(O)c1O [Fraxetin] | -0.0287 (inactive)
36 | COC(=O)C1=CO[C@@H](O[C@@H]2O[C@H](CO)[C@@H](O)[C@H](O)[C@H]2O)[C@@H]2C(CO)=CC[C@H]12 [Geniposide] | 0.00243 (inactive)
37 | COc1ccc(-c2cc(=O)c3c(O)c(OC)c(O)cc3o2)cc1OC [Eupatilin] | 0.345 (inactive)
38 | COc1ccc(-c2cc(=O)c3c(OC)c(OC)c(OC)c(OC)c3o2)cc1OC [Nobiletin] | 0.293 (inactive)
39 | CC[C@H]1OC(=O)C[C@@H](O)[C@H](C)[C@@H](O[C@@H]2O[C@H](C)[C@@H](O[C@H]3C[C@@](C)(O)[C@@H](O)[C@H](C)O3)[C@H](N(C)C)[C@H]2O)[C@@H](CC=O)C[C@@H](C)C(=O)/C=C/C(C)=C/[C@@H]1CO[C@@H]1O[C@H](C)[C@@H](O)[C@@H](OC)[C@H]1OC [Tylosin] | 0.0387 (inactive)
40 | NC(N)=O | -0.0194 (inactive)
